In PubChem BioAssay (NCI):
Several values for one entry are separate records, joined by “and”; a condition that tells them apart may be missing. Identical values can stand only once. This is part of a sample that, as a whole, favours compounds with a hit. Of some 83,000 tested, about 20% had one in any assay.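 The test compound was applied at a single concentration to cells in 96-well plates for 48 hours, and percent growth was recorded.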 Where a structure was tested more than once in an assay, its records may differ in their call. Activity calls are given as the source filed them. The calls were made as follows: active = growth percent below 10; inactive = the rest.

Experiments:
Test in all cases: NCI-60 one-dose screen, 48 h (100 = growth as untreated, 0 = no growth, -100 = all killed)
Conditions in all cases: 10 µM
NCI-H23 lung = tested on: NCI-H23 lung
NCI-H522 lung = tested on: NCI-H522 lung
MDA-MB-231 breast = tested on: MDA-MB-231 breast
M14 melanoma = tested on: M14 melanoma
SK-MEL-5 melanoma = tested on: SK-MEL-5 melanoma
UACC-62 melanoma = tested on: UACC-62 melanoma
MOLT-4 leukemia = tested on: MOLT-4 leukemia
SR leukemia = tested on: SR leukemia
OVCAR-8 ovarian = tested on: OVCAR-8 ovarian
OVCAR-5 ovarian = tested on: OVCAR-5 ovarian
OVCAR-4 ovarian = tested on: OVCAR-4 ovarian
SK-OV-3 ovarian = tested on: SK-OV-3 ovarian
IGROV1 ovarian = tested on: IGROV1 ovarian
HS 578T breast = tested on: HS 578T breast
NCI/ADR-RES ovarian = tested on: NCI/ADR-RES ovarian
T-47D breast = tested on: T-47D breast
SW-620 colon = tested on: SW-620 colon
MCF7 breast = tested on: MCF7 breast
HCT-116 colon = tested on: HCT-116 colon
KM12 colon = tested on: KM12 colon

Measured: growth

CC1=C[C@H]2O[C@@H]3C[C@H]4OC(=O)/C=C\C=C\[C@H]([C@@H](C)O)OCC/C(C)=C/C(=O)OC[C@@]2(CC1)[C@]4(C)[C@]31CO1
active: NCI-H23 lung -36.1% | NCI-H522 lung -39.3% | MDA-MB-231 breast -29.6% | M14 melanoma -73.7% | SK-MEL-5 melanoma -89.2% | UACC-62 melanoma -58.6% | MOLT-4 leukemia -18.5% | SR leukemia -9.9% | OVCAR-8 ovarian -24.4% | OVCAR-5 ovarian -14.8% | OVCAR-4 ovarian -22.1% | SK-OV-3 ovarian -23.5% | IGROV1 ovarian -10.7% | HS 578T breast -9.53% | NCI/ADR-RES ovarian -20% | T-47D breast -20% | SW-620 colon 0.094% | MCF7 breast -10.6% | HCT-116 colon -28.7% | KM12 colon 3.74%

COc1cc(C)c(-c2ccc(OC)c(=O)cc2C)c(OC)c1OC
4.63% (active) and 101% (inactive): M14 melanoma
5.3% (active) and 100% (inactive): OVCAR-8 ovarian
6.94% (active) and 109% (inactive): KM12 colon
-11.4% (active) and 98.2% (inactive): NCI-H522 lung
-11.5% (active) and 107% (inactive): NCI/ADR-RES ovarian
9.85% (active) and 89.4% (inactive): SR leukemia
1.63% (active) and 109% (inactive): HS 578T breast
inactive: NCI-H23 lung 22.3% and 106% | MDA-MB-231 breast 18.3% and 99.8% | SK-MEL-5 melanoma 21.7% and 99.7% | UACC-62 melanoma 30.8% and 86.1% | MOLT-4 leukemia 12.3% and 102% | OVCAR-5 ovarian 24.6% and 98.9% | OVCAR-4 ovarian 70.9% and 96.9% | SK-OV-3 ovarian 32.4% and 102% | IGROV1 ovarian 27.2% and 103% | T-47D breast 61% and 137% | SW-620 colon 19.6% and 104% | MCF7 breast 14.8% and 91.5% | HCT-116 colon 11.9% and 102%

Cc1ccc(CNc2nc3ccc(OC/C(=C/F)CN)cc3o2)cn1
inactive: NCI-H23 lung 88.4% | MDA-MB-231 breast 79.6% | M14 melanoma 99.8% | SK-MEL-5 melanoma 98% | UACC-62 melanoma 90.8% | MOLT-4 leukemia 99.8% | SR leukemia 101% | OVCAR-8 ovarian 108% | OVCAR-5 ovarian 103% | OVCAR-4 ovarian 88.1% | SK-OV-3 ovarian 105% | IGROV1 ovarian 78.5% | HS 578T breast 101% | NCI/ADR-RES ovarian 102% | T-47D breast 101% | SW-620 colon 97.6% | MCF7 breast 88.8% | HCT-116 colon 100% | KM12 colon 103%

COC1[C@@H]2C[C@H]3C(C)(C)O[C@@](C/C=C(/C)C(=O)O)(C2=O)[C@]32Oc3c(CC=C(C)C)c4c(c(O)c3C(=O)[C@H]12)C=CC(C)(C)O4 (some centres undefined)
active: NCI-H23 lung -64.5% | NCI-H522 lung -68.6% | MDA-MB-231 breast -18.3% | M14 melanoma -53.9% | SK-MEL-5 melanoma -98.4% | UACC-62 melanoma -70% | MOLT-4 leukemia -8.14% | SR leukemia 1.28% | OVCAR-8 ovarian -58.5% | OVCAR-5 ovarian -40% | OVCAR-4 ovarian -33.7% | IGROV1 ovarian -26% | NCI/ADR-RES ovarian -10.9% | T-47D breast -27.2% | SW-620 colon -14.7% | MCF7 breast -78.8% | HCT-116 colon -61.4% | KM12 colon -84.3%
inactive: SK-OV-3 ovarian 13.7% | HS 578T breast 22.9%

CN(CCF)/N=N/c1nc[nH]c1C(N)=O
active: SK-OV-3 ovarian -4.12%
inactive: NCI-H23 lung 77% | NCI-H522 lung 64.2% | MDA-MB-231 breast 39.5% | M14 melanoma 23.3% | SK-MEL-5 melanoma 74.6% | UACC-62 melanoma 31.2% | MOLT-4 leukemia 18.7% | SR leukemia 22.3% | OVCAR-8 ovarian 27% | OVCAR-5 ovarian 62.8% | OVCAR-4 ovarian 44.2% | IGROV1 ovarian 44% | HS 578T breast 93.1% | NCI/ADR-RES ovarian 32.5% | T-47D breast 57.3% | SW-620 colon 25.9% | MCF7 breast 36.2% | HCT-116 colon 24% | KM12 colon 58.9%

CC(=O)O[C@@H]1[C@@H]2O[C@H]2[C@@](C)(O)C(=O)[C@@H](C)C/C=C/[C@H]2[C@@H]3O[C@]3(C)[C@@H](C)C3[C@H](Cc4ccccc4)NC(=O)[C@@]312 (some centres undefined)
inactive: NCI-H23 lung 70.4% | NCI-H522 lung 18.2% | MDA-MB-231 breast 22% | M14 melanoma 65.2% | SK-MEL-5 melanoma 71% | UACC-62 melanoma 78.8% | MOLT-4 leukemia 67.9% | SR leukemia 60.7% | OVCAR-8 ovarian 84.4% | OVCAR-5 ovarian 96.3% | OVCAR-4 ovarian 55.8% | SK-OV-3 ovarian 22.9% | IGROV1 ovarian 54.7% | NCI/ADR-RES ovarian 82% | T-47D breast 33.6% | SW-620 colon 55.5% | MCF7 breast 56.8% | HCT-116 colon 54.9% | KM12 colon 66.6%
active: HS 578T breast 4.92%
